PubChem BioAssay (NCATS)
Inconclusive results are not listed. Active and inactive are the calls of the source. The call rests on the fitted dose curve; in most records, active means well fitted inhibition curve with a large enough effect; inconclusive means small, poorly fitted or top-dose-only effect; inactive means flat fitted curve, though single readings scatter.

system: CRL-7250; assay: qHTS assay to identify novel small-molecules to repurpose for Merkel cell carcinoma treatment (AID 1296009); settings: MCC and control cell lines, CellTiter-Glo viability, 72 h; at 44.8 µM (top of the series) unless noted; further: nearly all actives have a fitted effect of over 60% in size
Excerpt: MCC is a rare and aggressive neuroendocrine skin cancer with limited treatment options. Approximately 80% of MCCs have the Merkel cell polyomavirus (MCPyV) DNA integrated into the host genome (virus-positive: VP-MCC) and viral oncogenes drive oncogenesis. The remaining MCCs are virus-negative (VN-MCC) and are caused by UV mutagenesis. To identify novel treatments for VP-MCC and/or VN-MCC we screened three VP-MCC cell lines (WAGA, MKL-1, MKL-2), three VN-MCC cell lines (MCC-13, MCC-26, UISO), and four immortalized, non-transformed control cell lines (HaCaT, HEK293T, CRL7250, NIH-3T3) against ~2,400 compounds in the NCGC Pharmaceutical Collection (NPC) and ~1,900 compounds in the Mechanism Interrogation PlatE (MiPE). Using cell viability as a readout (CellTiter-Glo assay) we found both overlapping and distinct drugs that can be repurposed for the treatment of VP-MCC and VN-MCC.
A high-throughput screen was conducted in 1536-well white flat bottom plates (Corning) on a Kalypsys robotic system. Cell lines WAGA, MKL-1, MKL-2, MCC-13, MCC-26, UISO, HaCaT, HEK293T, CRL7250, and NIH-3T3 were screened against 2 small molecule annotated drug libraries NPC and MIPE in dose response (8 and 11 pt. respectively) measuring cell viability after 72 hours of incubation. […] A 1,536 pintool (Kalypsys) was used to transfer 23 nL of compound in DMSO to the 1,536-well assay plates. After 72 hr incubation at 37 degree celsius, 2.5 uL of CellTiter-Glo (Promega) was dispensed into each well using a BiorapTR. Plates were incubated at room temperature for 10 min, transferred to a ViewLux (PerkinElmer) and the luminescence was recorded using an exposure time of 2 seconds. Relative luminescence units (RLUs) were normalized to in-plate controls (no cells as a positive (cytotoxicity) control, DMSO as negative control) and the normalized data was processed using NCATS in-house software.

Compound | outcome
CCCOC(=O)c1ccc(N)cc1 | inactive
CCC(CN)=C(c1ccccc1)c1ccccc1 | inactive
Nc1ccc(N=Nc2ccccc2)c(N)n1 | inactive
N[C@@H](CSSC[C@H](N)C(=O)O)C(=O)O | inactive [at 0.588 µM]
C[C@]12CC[C@@H]3c4ccc(O)cc4CC[C@H]3[C@@H]1CCC2=O | inactive
CC1=CC(=O)c2ccccc2C1=O | inactive
CCCc1cc(C(N)=S)ccn1 | inactive
Clc1ccc(C(Cn2ccnc2)OCc2ccc(Sc3ccccc3)cc2)c(Cl)c1 (stereo not given) | inactive
O=c1[nH]c(=O)c2ccccc2o1 | inactive
Cc1[nH]c(=O)c(C#N)cc1-c1ccc2nccn2c1 | inactive
CCCCCCCCCCCCCCCCC(C(=O)O)C(O)(CC(=O)O)C(=O)O (stereo not given) | inactive
CC(C)OC(=O)C(C(=O)OC(C)C)=C1SC=CS1 | inactive
OC1C(O)C(O)C(O)C(O)C1O (stereo not given) | inactive
Nc1c2c(nc3c1CCC3)CCCC2 | inactive
CC(=O)N1C[C@H](O)C[C@H]1C(=O)O | inactive
O=c1ccc2ccccc2o1 | inactive
Nc1nc2ncc(CNc3ccc(C(=O)N[C@@H](CCC(=O)O)C(=O)O)cc3)nc2c(=O)[nH]1 | inactive
COc1cc2[nH]c(=O)[nH]c(=O)c2cc1OC | inactive
CCOc1ccccc1O[C@H](c1ccccc1)[C@H]1CNCCO1 | inactive
O=C(O)Cc1ccc2c(c1)C(=O)c1ccccc1CO2 | inactive

Compound | outcome
CC(C)Cn1cnc2c1c(=O)n(C)c(=O)n2C | inactive
O[C@@H](COc1cccc2ncccc12)CN1CCN(C2c3ccccc3[C@@H]3[C@H](c4ccccc42)C3(F)F)CC1 (stereo not given in full) | inactive
CCCCCCCC/C=C\CCCCCCCCN | inactive
O=C(OCC(COC(=O)c1cccnc1)(COC(=O)c1cccnc1)COC(=O)c1cccnc1)c1cccnc1 | inactive
Clc1ccc(Cn2c(CN3CCCC3)nc3ccccc32)cc1 | inactive
CC(=O)SC[C@@H](Cc1ccccc1)C(=O)NCC(=O)OCc1ccccc1 | inactive
C[C@]12CC[C@@H]3c4ccc(O)cc4CC[C@H]3[C@@H]1CC[C@@H]2OC(=O)CCC1CCCC1 | inactive
N/C(=N\N=C\c1ccc(Cl)cc1)N/N=C/c1ccc(Cl)cc1 | inactive
ClCCCN1CCN(c2cccc(Cl)c2)CC1 | inactive
NC(N)=NCCC[C@H](N)C(=O)O | inactive [at 4.96 µM]
C(=C\c1ccccc1)/CN1CCN(C(c2ccccc2)c2ccccc2)CC1 | inactive
CCCCOc1cc(C(=O)OCCN(CC)CC)ccc1N | inactive
Cc1ccc(Nc2c(F)cccc2Cl)c(CC(=O)O)c1 | inactive
Cc1c(Cl)cccc1Nc1ccccc1C(=O)O | inactive
CC(=O)NC(Cc1ccccc1)C(=O)O (stereo not given) | inactive [at 92 µM]
C[C@H](O)C(=O)Nc1c(I)c(C(=O)NC(CO)CO)c(I)c(C(=O)NC(CO)CO)c1I | inactive
COC(=O)C1=CCCN(C)C1 | inactive
CC(C)NCCCC1(C(N)=O)c2ccccc2-c2ccccc21 | inactive
C[C@]12CC[C@H]3[C@@H](CCC4=CC(=O)CC[C@@]43C)[C@@H]1CC[C@@H]2C(=O)O | inactive
CCCC(=O)OC[C@@H](OC(=O)CCC)[C@@H](OC(=O)CCC)[C@H](Cn1c2nc(=O)[nH]c(=O)c-2nc2cc(C)c(C)cc21)OC(=O)CCC | inactive
